{
  "source": "PubChem BioAssay AID2283179",
  "about": "(EPA ToxCast)",
  "note": "Results filed as inconclusive are left out. Activity calls are given as the source filed them. The calls were made as follows: active = hit-call score of the fitted dose curve at least 0.9, where 1 is the maximum; inconclusive = response in the unintended direction; inactive = score below 0.9.",
  "data": [
    {"molecular_target": "human Microtubule Affinity Regulating Kinase 1 (MARK1), MARK1 (gene 4139) (UniProt Q9P0L2)", "sequence (Q9P0L2 whole entry, looked up)": "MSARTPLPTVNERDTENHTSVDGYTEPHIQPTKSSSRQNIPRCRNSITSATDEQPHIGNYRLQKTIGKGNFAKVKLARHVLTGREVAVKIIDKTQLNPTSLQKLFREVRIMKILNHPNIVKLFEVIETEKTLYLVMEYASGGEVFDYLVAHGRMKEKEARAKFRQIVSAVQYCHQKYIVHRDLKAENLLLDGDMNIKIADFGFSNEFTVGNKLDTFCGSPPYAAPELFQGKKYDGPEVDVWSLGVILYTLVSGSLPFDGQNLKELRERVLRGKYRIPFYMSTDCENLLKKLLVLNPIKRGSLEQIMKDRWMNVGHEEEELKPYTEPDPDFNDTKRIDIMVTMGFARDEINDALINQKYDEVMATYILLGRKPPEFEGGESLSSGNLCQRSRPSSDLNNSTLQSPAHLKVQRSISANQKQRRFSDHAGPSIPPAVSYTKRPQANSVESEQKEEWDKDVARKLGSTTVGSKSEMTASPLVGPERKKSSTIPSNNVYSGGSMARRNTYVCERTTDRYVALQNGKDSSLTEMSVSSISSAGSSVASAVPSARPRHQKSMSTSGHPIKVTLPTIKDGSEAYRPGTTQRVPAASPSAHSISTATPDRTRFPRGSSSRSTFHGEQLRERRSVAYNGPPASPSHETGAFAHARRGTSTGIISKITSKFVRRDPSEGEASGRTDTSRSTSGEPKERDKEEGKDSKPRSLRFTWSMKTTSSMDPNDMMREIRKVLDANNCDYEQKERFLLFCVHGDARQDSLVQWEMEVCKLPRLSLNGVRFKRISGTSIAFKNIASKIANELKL", "experiment": "NVS_ENZ_hMARK1: NovaScreen (NVS) Enzymatic Assay for human Microtubule Affinity Regulating Kinase 1 (MARK1)", "experimental": "NVS_ENZ_hMARK1 is a biochemical, single-readout assay that uses extracted gene-proteins in a cell-free assay. Measurements were taken 1 hour after chemical dosing in a 384-well plate.NVS_ENZ_hMARK1 is one of one assay component(s) measured or calculated from the NVS_ENZ_hMARK1 assay. It is designed to make measurements of enzyme activity, a form of enzyme reporter, as detected with fluorescence intensity signals by Fluorescence and electrophoretic mobility shift technology.Data from the assay component NVS_ENZ_hMARK1 was analyzed into 1 assay endpoint. This assay endpoint, NVS_ENZ_hMARK1, was analyzed in the positive analysis fitting direction relative to DMSO as the negative control and baseline of activity. Using a type of enzyme reporter, loss-of-signal activity can be used to understand changes in the enzymatic activity as they relate to the gene MARK1. Furthermore, this assay endpoint can be referred to as a primary readout, because this assay has produced multiple assay endpoints where this one serves a enzymatic activity function. To generalize the intended target to other relatable targets, this assay endpoint is annotated to the kinase intended target family, where the subfamily is serine/threonine kinase.\nBinding assays used specific radioligands (tritiated, iodinated) with non-radioactive competitive displacement ligands in agonist or antagonist protocols (as indicated) and various reference compounds and inhibitors to titrate specific binding to receptors and transporters. Most enzyme assays (CYPs, kinases, phosphatases, proteases, HDACs) used recombinant protein and specific substrates (fluorescence mostly, some colorimetric and radioactive) and inhibitors, followed by a biochemical separation of substrate and product. All assays for the biochemical HTS were initially run in duplicate at a single concentration (10 uM for CYP450 assays and 25 uM for all others). Assay-chemical combinations meeting a pre-defined threshold (e.g., 30% inhibition and other criteria defined below) were then run in singleton concentration-response format with maximum concentration of 20 uM for CYPs and 50 uM for all others. Each assay was run with positive and negative controls, and concurrent controls on every plate. The follow-up (secondary) screen tested active chemical-pairs in concentration series, as well as a few additional assays not tested in the primary screen, some selected negative inactives, and several cases re-run in the concentration series for confirmatory purposes.", "values": [
      {"smiles": "O=C(O)C1(C(=O)Nc2ccc(Cl)cc2Cl)CC1", "AC50": "7.85 µM (active)"},
      {"smiles": "S=C(S)NCCNC(=S)S.[Mn+2].[S-]C([S-])=NCCN=C([S-])[S-].[Zn+2]", "AC50": "1.38 µM (active)"},
      {"smiles": "S=C([S-])NCCNC(=S)[S-].[Mn+2]", "AC50": "0.406 µM (active)"},
      {"smiles": "O=C(Nc1ccc([N+](=O)[O-])cc1Cl)c1cc(Cl)ccc1O", "outcome": "inactive"}
    ]}
  ]
}
